Measured values taken from ChEMBL document CHEMBL4513216, “Probing the Open Global Health Chemical Diversity Library for Multistage-Active Starting Points for Next-Generation Antimalarials” (ACS Infect Dis, 2020).
Hit rate of the full screen: of about 69,000 compounds, about 8,600 (12%) showed an effect of 50% or more. The full list was thinned out, with strong results kept by preference.

What follows are compounds tested on Plasmodium berghei (assay: Screen against P. berghei liver stage (PbLuc), transformed with Luciferase, at 10uM). Details: tested at 10 uM.
Assay type: functional, HepG2
For `CN(C(=O)NC1CC1)C1CCN(c2ccc(Cl)cc2)CC1`, the INHIBITION was 13.9%.
Compound `O=C(c1ccc2c(c1)CCC2)N1CCN(c2ccc(Cl)cn2)CC1` has an INHIBITION of 11.1%.
Compound `Cc1ccc(N2CCO[C@@H]3CN(Cc4cccc(C)n4)CC[C@@H]3C2)nn1` has an INHIBITION of 52.3%.
For `OCCN1CCN(Cc2coc(-c3ccccc3Cl)n2)CC1`, the INHIBITION was -113%.
Compound `COCc1noc(C2(c3ccc(F)cc3)CC2)n1` has an INHIBITION of 11.6%.
With `Cc1c(C(=O)O)sc2nc(C(F)(F)F)ccc12` the INHIBITION was -11.9%.
In the case of `O=C1CC(N(C(=O)COc2ccc(F)cc2F)C2CC2)C(=O)N1` (centres undefined), the INHIBITION is reported as 0.472%.
`CC(=O)N1CCN(c2ccc(Cl)nn2)C(=O)C1` showed an INHIBITION of 40.8%.
Work on `O=C(O)c1cc(-c2ccoc2)cc(S(=O)(=O)NC2CC2)c1` yielded an INHIBITION of 27.6%.
`Cn1cnnc1C1CCCN(C(=O)c2cc(C3CC3)on2)C1` (centres undefined) was tested, and the INHIBITION was 5.15%.
Work on `CN(C)CCN(Cc1ccsc1)C(=O)C1=NNC(=O)CC1` yielded an INHIBITION of 49%.
In the case of `COCc1ncc(CN2CCC3(CCC(=O)N(CC(C)O)C3)CC2)cn1` (centres undefined), the INHIBITION is reported as 55.2%.
For `N#Cc1cccc(CN2C[C@H](OCC3CCOCC3)[C@H]3COC[C@H]32)c1`, the INHIBITION was 19.5%.
Work on `CC(C)N1CCC(CC(=O)NC(C(=O)O)c2cccc(F)c2)CC1` (centres undefined) yielded an INHIBITION of 36.7%.
In the case of `Cc1ccc(-c2nc(CSCCC(=O)NC(N)=O)co2)c(C)c1`, the INHIBITION is reported as 87.4%.
`Cc1cc(C)cc(NC(=O)Nc2c(O)c3ccccc3oc2=O)c1` showed an INHIBITION of 59.8%.
Work on `Cc1ccc(=O)n(CC2(O)CCN(Cc3cnc(N(C)C)nc3)CC2)n1` yielded an INHIBITION of 14.7%.
With `CCNC(=O)c1cn2cc(-c3ccccc3Cl)n(CC3CC3)c(=O)c2n1` the INHIBITION was 73.5%.
`N#CCCn1nc(C(F)(F)F)c2c1CCC2` showed an INHIBITION of 57.5%.
`Cn1cc(CN2CCO[C@@H]3CN(C4CCCC4)C[C@@H]3C2)cn1` showed an INHIBITION of 41.2%.
For `O=C(CSc1ccc2c(c1)OCCO2)NS(=O)(=O)c1ccccc1F`, the INHIBITION was 68.2%.
With `Cc1ccccc1CNC(=O)CNc1ccc(OC2CCOC2)cc1` (centres undefined) the INHIBITION was -6.97%.
With `CN1CC(=O)N(c2ccsc2)CC12CCN(S(=O)(=O)C1CC1)C2` (centres undefined) the INHIBITION was -6.23%.
`O=C1CCCN1Cc1ncn2c1CN(C(=O)NC1CCCC1)CCC2` was tested, and the INHIBITION was -56.2%.
With `Cc1cccc(CN2CCCC3(CCN(C4CCSCC4)C3)C2=O)c1` (centres undefined) the INHIBITION was 39.9%.
Work on `Cc1ccc(-c2nc(CC3CCN(C)CC3)no2)cc1N1CCNC1=O` yielded an INHIBITION of 14.1%.
Work on `O=C(NCCSCc1ccco1)c1ccc(N2CCOCC2)cc1` yielded an INHIBITION of 17.7%.
`Cn1cccc1C(CNC(=O)c1ccc(F)cc1F)N1CCCCCC1` (centres undefined) gave an INHIBITION of 34.7%.
In the case of `CCN(C(=O)CN1CCCC1c1c(C)nn(C)c1OC)C1CC1` (centres undefined), the INHIBITION is reported as -23.3%.
With `COc1ccc(CNC(=O)NCc2nc(C)c(C)s2)cn1` the INHIBITION was 48.5%.
`c1ccc(C2CCCN(c3cncc(-n4cccn4)n3)CC2)cc1` (centres undefined) was tested, and the INHIBITION was 90.2%.
`Cc1cnc(CN2CCCC2c2noc(C3CC3)n2)cn1` (centres undefined) was tested, and the INHIBITION was -4.94%.
`Cc1cc(C)c(OCC(=O)NS(=O)(=O)c2c(C)noc2C)c(C)c1` gave an INHIBITION of 55.1%.
Compound `Cc1nccn1-c1cc(CNC(=O)C2CCCO2)ccn1` (centres undefined) has an INHIBITION of 21%.
With `N[C@H]1CN(C(=O)CCc2ccccn2)C[C@@H]1c1ccccc1` the INHIBITION was 37.6%.
For `CC(=O)N1CCCC1c1nnn2cc(Nc3ccccc3)ccc12` (centres undefined), the INHIBITION was 2.41%.
In the case of `CCS(=O)(=O)N1CCc2cc(C(=O)NC)c(N(C)C)nc2CC1`, the INHIBITION is reported as 19.8%.
With `O=C(NCc1cccs1)[C@@H]1CC[C@@H]2[C@@H](CCN2CC2CCC2)O1` the INHIBITION was 30.3%.
`O=C1OCCN1CC(=O)N1C[C@@H]2CC[C@H]1CN(C(=O)c1cccnc1)C2` showed an INHIBITION of 29.6%.
`CC(=O)N1N=C(c2ccccc2)OC1C(=O)N(C)CCc1ccccc1` (centres undefined) showed an INHIBITION of 38.2%.
In the case of `CSCC[C@H](NC(=O)Cn1ccc2ccc(Cl)cc21)C(=O)O`, the INHIBITION is reported as -30.8%.
Compound `CC(=O)N1CCN(C2CCCCc3ccccc32)CC1` (centres undefined) has an INHIBITION of -1.16%.
With `NCCn1cc(C(=O)NCc2ccccc2Cn2cccn2)nn1` the INHIBITION was 29.4%.
`O=C(Nc1cccc2c1CCCC2)c1cccnc1N1CCCNCC1` was tested, and the INHIBITION was 53%.
For `Cc1ccc(C(=O)Oc2cc(=O)n3cccc(C)c3n2)cc1`, the INHIBITION was 59.8%.
`COc1cccc(CC(C)NC(=O)NC(C)C)c1` (centres undefined) showed an INHIBITION of 30.3%.
Compound `O=C(c1ccco1)N1C[C@H]2CN(Cc3cccc(F)c3)C(=O)[C@H]2C1` has an INHIBITION of 1.94%.
Compound `CC(C)Nc1nc(N2CCCC2)nc2c1CCN(S(C)(=O)=O)CC2` has an INHIBITION of 35.2%.
Work on `CC(C)c1nnc(NC(=O)CN2C(=O)c3ccccc3NC2C(C)C)s1` (centres undefined) yielded an INHIBITION of 19.4%.
Work on `CN1CCC(C)(CNC(=O)c2ccc(SCc3cccnc3)cc2)CC1` yielded an INHIBITION of 34%.
For `O=S(=O)(c1ccc(F)cc1)N1CCCCC1c1cc[nH]n1` (centres undefined), the INHIBITION was 13%.
Compound `Cc1cc(C(=O)NS(=O)(=O)Cc2ccon2)c(C)o1` has an INHIBITION of 44.2%.
Work on `Cc1n[nH]c(C)c1NC(=O)CN1CCN(c2nccs2)C(C)C1` (centres undefined) yielded an INHIBITION of 14.4%.
`CC(C)c1nc(CN2CCCC(Cn3cncn3)C2)cs1` (centres undefined) gave an INHIBITION of 31.2%.
For `Cc1nc(CN2CCO[C@@H]3CN(C(=O)NC(C)C)CC[C@@H]3C2)cs1`, the INHIBITION was 36.4%.
In the case of `CN(Cc1ccccc1)C(=O)CCS(=O)(=O)c1ccc2c(c1)OCCO2`, the INHIBITION is reported as 41.4%.
`O=C(Cn1cccn1)NCC1CCN(Cc2cc3ccccc3[nH]2)C1` (centres undefined) was tested, and the INHIBITION was 9.79%.
With `CC(=O)N1CCCN(Cc2cc(F)cc(Br)c2)CC1` the INHIBITION was 33.4%.
With `Cc1c(NC(=O)c2cnc[nH]2)cccc1C(=O)NC(C)(C)C` the INHIBITION was 34.5%.
With `CC1(C)Cc2ccc(C(=O)NC3CCOCC3)c(O)c2O1` the INHIBITION was -42.8%.
`O=C(C1CCC2(CCN(Cc3cccnc3)CC2)CO1)N1CCCC1` (centres undefined) showed an INHIBITION of 62%.
With `CC(C)(C)c1coc([C@@H]2COCCN2Cc2ccccn2)n1` the INHIBITION was -37.4%.
In the case of `Cc1cc(CN2CCc3nc(N4CCOCC4)nc(O)c3CC2)c(C)s1`, the INHIBITION is reported as 90.7%.
`CCOc1ccc2cc(C(=O)NCCNc3ccc(C)nn3)[nH]c2c1` was tested, and the INHIBITION was -21.9%.
